# Many of the other results were omitted from the sample, so hits are more common in it than they were.
# RE007 growth inh: less growth of the S. pombe RE007 Vpr strain | S. pombe RE007 Vpr strain, BacTiter-Glo ATP luminescence, 24 h | Potency, µM (titrated, usually from 92.2 µM), for inactives: at the top dose activity change, negative = less growth, most hits filed as inhibitors | hit rate 0.21% among 360,000; active = well fitted falling curve with a large enough effect; note: potency is the fitted concentration of half-maximal effect; % is set by controls: 0 for no effect and ±100 for the full control effect; nearly all actives have a fitted effect of over 50% in size
#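 Fission yeast RE007 carrying one integrated HIV-1 vpr copy, seeded at OD 0.01 in PMG+AL medium with 23 nL pinned compound. Grown 24 h at 30 degrees; viability read by BacTiter-Glo luminescence after 5 min.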
# Cycloheximide cs: counter-screen hit for Shiga toxin inhibitors, cycloheximide. cell reporter, cycloheximide protein synthesis inhibition counterscreen. max response, %. hit rate 12% among 300,000; in the data active = max response mostly above about 13%, no sharp cut-off; inactive = mostly below about 14%; note: read at 38.3 µM for the half of the compounds with a filed dose; 0% is about no effect
# Shiga toxin inh: Shiga toxin inhibition; inhibition, % at 38.7 µM; hit rate 9.2% among 290,000; Vero cells, Shiga toxin protein synthesis inhibition reporter; AID 2315; in the data active = inhibition mostly above about 28%, no sharp cut-off; inactive = mostly below about 43%; note: 0% is about no effect
# LmPK inh: inhibitors of Leishmania mexicana pyruvate kinase. purified LmPK, Kinase-Glo ATP luminescence, 1 h. Potency, µM (doses to about 57.5 µM), without a hit: at the highest dose activity change, negative = inhibition, usual class: inhibitors. hit rate 0.37% among 290,000. AID 1721; note: potency is the fitted concentration of half-maximal effect; % is set by controls: 0 for no effect and ±100 for the full control effect
#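 Kinase-Glo luminescence read after 1 h RT reaction of 0.1 nM LmPK with 0.5 mM PEP and 0.1 mM ADP. Activity scaled between uninhibited and enzyme-free controls.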
# Giardia FBPA inh: blocks Giardia fructose-bisphosphate aldolase activity; A8B2U2; purified Giardia FBPA; Potency, µM (series often up to 59.6 µM), without a hit: at the highest dose activity, negative = inhibition, actives largely listed as inhibitors; hit rate 0.71% among 290,000; note: potency is the fitted concentration of half-maximal effect; % is set by controls: 0 for no effect and ±100 for the full control effect; nearly all actives have a fitted effect of over 55% in size
# Target sequence (A8B2U2 whole entry, looked up): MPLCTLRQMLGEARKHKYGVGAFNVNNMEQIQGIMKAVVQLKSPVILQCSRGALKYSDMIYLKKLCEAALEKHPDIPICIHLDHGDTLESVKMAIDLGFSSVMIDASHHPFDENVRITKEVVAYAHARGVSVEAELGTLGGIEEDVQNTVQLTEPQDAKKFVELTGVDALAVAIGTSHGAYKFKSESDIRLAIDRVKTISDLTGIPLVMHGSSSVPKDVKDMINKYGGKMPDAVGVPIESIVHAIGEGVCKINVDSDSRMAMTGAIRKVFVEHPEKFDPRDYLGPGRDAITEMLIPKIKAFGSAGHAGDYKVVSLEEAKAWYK
#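 Giardia FBPA (40 nM reagent) was preincubated 10 min at RT with compound (up to 57.5 uM final), then substrate plus GAPDH/TPI/NAD/arsenate coupling system with diaphorase/resazurin was added; resorufin fluorescence (525/598 nm) was read after 20 min.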
# Tb PYK inh: blocks Trypanosoma brucei pyruvate kinase; Potency, µM (highest dose often 76.8 µM), inactives show top-dose activity, negative = inhibition, usual class: inhibitors; TbPYK enzyme, Kinase-Glo Plus ATP luminescence, 45 min; hit rate 0.12% among 410,000; note: potency is the fitted concentration of half-maximal effect; % is set by controls: 0 for no effect and ±100 for the full control effect; nearly all actives have a fitted effect of over 50% in size
#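 T. brucei PYK with substrate was exposed to pin-transferred compounds across a concentration series, then started with 130 uM ADP (final). After 45 min at room temperature, Kinase-Glo Plus luminescence was read, normalized and curve-fitted.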
# * marks the source's active call; other numbers are inactive results; ? = inconclusive; · = not tested or not shown; [ ] = another dose, or the depositor's remark. Unless noted, calls come from the whole dose curve; as a rule, active = well fitted curve in the direction sought with a large enough effect; inconclusive = small, poorly fitted or top-dose-only effect, or another doubt; inactive = no such curve, though single readings can be large; an effect the other way counts as inactive or inconclusive.
SMILES,RE007 growth inh,Cycloheximide cs,Shiga toxin inh,LmPK inh,Giardia FBPA inh,Tb PYK inh
N#CC(C#N)=NNc1ccc(S(=O)(=O)N2CCCCC2)cc1,·,-2,-3,5%,15%,-8%
O=C(O)c1nc2ccccc2nc1C(=O)O,-14%,46*,81*,3%,-17%,-12%
Cc1ccc([C@@H]2CC(=O)[C@@H]3CN(S(=O)(=O)c4ccccc4C)[C@H](c4ccc(Cl)cc4)C[C@@H]3N2S(=O)(=O)c2ccc(C)cc2)cc1,12%,·,·,·,·,8%
COc1ccc(-c2noc(C3CCCN(C(=O)c4ccc(C)cc4)C3)n2)cc1 (stereo unspecified),-6%,15,11,-2%,-3%,-5%
O=C(/C=C/c1cn(CC(O)CN2CCCCC2)c2ccccc12)c1ccccc1 (stereo unspecified),-4%,12,20,4%,-1%,-2%
COc1cccc(OC)c1C(=O)Nc1nnc(-c2ccc(F)cc2)s1,-21%,10*,30*,1%,-4%,-2%
Cc1cc(C)c2c(N)c(C(=O)N/N=C/c3cccs3)sc2n1,-18%,53*,92*,0%,1%,2%
COc1cc(C(=O)N2CCc3c([nH]c4ccccc34)C2c2ccc(C)cc2)cc(OC)c1OC (stereo unspecified),·,·,·,·,·,5%
C(=N\n1cnnc1)/c1cccc(OCCOc2ccccc2)c1,36%,20*,94*,-7%,-7%,0%
Cc1sc2c(c1C)CN(C1CC(C)(C)NC(C)(C)C1)CN2C(=O)c1ccco1,·,23*,44*,-4%,0%,·
Cc1ccc(NC(=O)C2CC2c2ccccc2)c([N+](=O)[O-])c1 (stereo unspecified),12%,35*,34*,4%,3%,-9%
Cc1cc(C)cc(NC(=O)CCc2c(C)nn(-c3ccc(N4CCOCC4)nn3)c2C)c1,-5%,26*,35,-4%,7%,3%
O=C(Nc1ccc(Cl)c(Cl)c1)c1cc(S(=O)(=O)N2CCN(c3cccc(Cl)c3)CC2)ccc1F,·,·,·,·,·,1%
O=C1CCCCc2sc(Br)c([N+](=O)[O-])c2N1,-1%,-1,-13,0%,-2%,3%
COc1cc(Cl)c(C)cc1NC(=O)CSc1cc(=O)n(C)c2cc(Cl)ccc12,·,·,·,·,·,1%
C[N+](C)(C)CCCNC(=O)c1ccc(/C=N/O)nc1,17%,10,-5,1%,?,-19%
Cc1nnc(N2C(=O)C(=O)/C(=C(/O)c3ccc4c(c3)CC(C)O4)C2c2ccccc2F)s1 (stereo unspecified),3%,14*,18,3%,3%,-3%
COc1ccc2nc3sc(C(=O)N4CCN(c5ccc(F)cc5)CC4)cc3cc2c1,·,·,·,·,·,0%
CC1CCCN(S(=O)(=O)c2ccc(NC(=O)c3nc(SC(C)C)ncc3Cl)cc2)C1 (stereo unspecified),·,·,·,·,·,-11%
Cc1noc(C)c1S(=O)(=O)N(C)C[C@H]1Oc2c(cccc2N(C)C)C(=O)N([C@H](C)CO)C[C@@H]1C,5%,·,·,·,·,8%
COc1ccc(-c2csc(NC(=O)COC(=O)C3=COCCO3)n2)cc1,-3%,33*,53,0%,7%,2%
CC(Cc1ccccc1)C(=O)NCc1nc2ccccc2s1 (stereo unspecified),3%,19*,30*,1%,4%,-3%
C/C(=N\NC(=O)CSc1nc2ccccc2o1)c1cccc(O)c1,12%,2,18,6%,-6%,-1%
Nc1ccn([C@@H]2O[C@H](CO)[C@@H](O)C2(F)F)c(=O)n1,·,·,·,·,·,0%[157 µM]
COc1ccc(C2CC(c3ccccc3)Oc3c(C)ccc(C(C)C)c32)cc1 (stereo unspecified),·,1,13,·,0%,·
SMILES,RE007 growth inh,Cycloheximide cs,Shiga toxin inh,LmPK inh,Giardia FBPA inh,Tb PYK inh
O=C(Nc1cccnc1Cl)c1cc(-c2ccc(F)cc2)on1,-3%,10,14,-4%,5%,3%
CCOc1ccc(NC(=O)Cn2c3ncccc3c(=O)n2-c2ccc(CC)cc2)cc1,·,·,·,·,·,-6%
O=C(Cn1cccc1C(=O)c1ccccc1)NCc1cccc(Cl)c1,-9%,32*,53*,-1%,2%,-18%
O=C(Cc1cccs1)N/N=C/C=C\c1ccccc1[N+](=O)[O-],-14%,33*,85*,5%[11.5 µM],-1%,-6%
COc1cccc(C(=O)NCc2ccc(-c3nc4ccccc4s3)cc2)c1,-10%,36*,70*,4%,1%,6%
Cc1cc(C)cc(-n2ccn(CC(=O)Nc3ccccc3F)c(=O)c2=O)c1,·,·,·,·,·,0%

# From PubChem
